Drawing on PubChem BioAssay AID493131 (Broad Institute, 2011), this text covers activation for 57 compounds.

Each structure is given as a SMILES string. Screen size: about 340,000 compounds; about 3,300 (0.97%) were called active. This excerpt belongs to a sample that is enriched for actives. Unmarked numbers belong to inactive results.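 Rule for the calls: active = mean activation above about 17%, with every replicate also reaching it (limit read from the data, passing the limit was not always enough); inconclusive = only one of the two conditions met; inactive = the rest.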

The target in the assay is Protein FosB (Mus musculus) (UniProt P13346). Put plainly: enhancers of mouse delta FosB DNA binding – biochemical, fluorescence polarization, TAMRA-CDK5 oligo, single point, primary screen (AID 493131).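 Note: fluorescence polarization rise as delta FosB binds a TAMRA Cdk5 AP-1 oligo.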 As to conditions: purified delta FosB, at 25 µM, active compounds read high, percent of positive-control signal above neutral wells. Background: In fluorescence polarisation assays a small probe gives low polarisation when free and higher when bound to something large.
Protein FosB (Mus musculus), sequence (P13346 whole entry, looked up): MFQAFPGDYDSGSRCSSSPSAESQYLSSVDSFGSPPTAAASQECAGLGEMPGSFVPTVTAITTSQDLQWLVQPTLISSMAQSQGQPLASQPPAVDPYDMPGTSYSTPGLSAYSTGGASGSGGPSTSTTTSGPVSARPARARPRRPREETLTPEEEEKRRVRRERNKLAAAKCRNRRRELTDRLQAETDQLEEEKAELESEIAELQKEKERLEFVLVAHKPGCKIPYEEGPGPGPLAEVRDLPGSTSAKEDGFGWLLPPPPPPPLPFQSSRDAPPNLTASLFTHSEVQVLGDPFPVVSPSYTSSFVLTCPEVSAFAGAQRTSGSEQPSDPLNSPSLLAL
Regarding `O=c1c2ccccc2oc2nc3n(c(=O)c12)CCCS3`, the activation is -28.8%.

On to `CC1(C)CC(=O)c2c(n(S(=O)(=O)c3ccccc3)c3ccc(NS(=O)(=O)c4ccccc4)cc23)C1`, for which the activation was -1.95%.

For `CN(C)CCN(C(=O)C1CCCCC1)c1nc2cc3c(cc2s1)OCO3`, the activation was 7.71%.

With `Cn1nnc(NC(=S)NC(=O)c2ccccc2)n1`, the activation is -9.58%. To `O=C(Cc1ccc(-n2c(=O)c3sccc3n(Cc3ccc(F)cc3)c2=O)cc1)NCc1ccco1` belongs 20.9% (active). `COc1cccc(C2CC(c3cccs3)=NN2C(=O)CSC2=NCCS2)c1OC` (configuration not stated): the activation is -11.4%. As to `CCCCn1c(N)c(N(CCC(C)C)C(=O)COC(=O)c2ccc(CC)cc2)c(=O)[nH]c1=O`, the activation was 23.1% (active). On to `CC(C)CCNC(=O)c1ccc2c(Cl)c3c(nc2c1)CCC3`, for which the activation is -19.8%. Next, `CCN(CC)CCCNC(=S)N(CCO)Cc1cc2cc3c(cc2[nH]c1=O)OCO3`: -3.62%; `O=C(NCc1cccs1)c1cc(-c2ccccn2)nc2ccc(Br)cc12`: 2.96%. `CC1=NN(c2cccc(Cl)c2)C(=O)C12CC(C)=C(C)CS2` (configuration not stated): the activation was -6.87%. Consider `COc1cc(-c2nnn(CC(=O)NCc3ccccc3)n2)cc(OC)c1OC`, for which the activation was -0.135%.

`Cc1cccc(C)c1NC(=S)N(Cc1cccnc1)Cc1ccccc1Cl`: the activation is 2.24%. As for `COC(=O)c1ccc(CSc2ccc(S(=O)(=O)N3CCCCC3)cn2)cc1`, the activation was 8.71%. Regarding `COc1ccccc1OCC(=O)Nc1ccccc1C(=O)NC1CC1`, the activation is -0.401%. `CS(=O)(=O)N1CCN=C1SCc1ccc(F)cc1`: the activation was 1.39%. `Nc1ccn(CC(=O)N2CCN(c3ccccn3)CC2)c(=O)n1`: the activation is -4.48%. To `O=C(COc1ccccc1)Nc1nonc1NC(=O)COc1ccccc1` belongs 1.39%; to `O=C(NCCc1ccccn1)c1cc(-c2ccc(Cl)cc2)nc2ccccc12`, -16.7%; to `Cc1nn(Cc2ccc(Cl)cc2)c(Cl)c1/C=N/NC(=O)CNc1ccccc1F`, 20.3% (active). Next, `O=C(COC(=O)c1cnccn1)Nc1cccc2ccccc12`: -2.31%; `CC(=O)Nc1ccc(Nc2c3ccccc3nc3ccccc23)cc1`: 107% (active); `CCn1cc(CN2CCC(C(=O)Nc3cccc(-c4cccc(Cl)c4)c3)CC2)c(C)n1`: -5.85%. Consider `CC(=O)c1cccc(NC(=O)c2cc(C)nn2-c2ccccc2)c1`, for which the activation is -9.9%. To `CC(=O)Nc1ccc(S(=O)(=O)N2CCN(CCCOc3cc(C)ccc3C)CC2)cc1` belongs 0.131%.

Take `CC[C@@H](C)[C@@H]1CN([C@@H](C)CN2CCC[C@H]2CN2C(N)=NC[C@H]2C(C)C)C(=N)N1CCc1ccc(Cl)c(Cl)c1`: the activation is 23.1% (active). With `Cc1cc(C)cc(NC(=O)CN2C(=O)c3ccccc3C2=O)c1`, the activation is 3.94%. For `COc1ccc(N(CC(=O)N/N=C/c2cccc3c2OCCO3)S(=O)(=O)c2ccc(NC(C)=O)cc2)cc1`, the activation is -0.26%.

As to `COc1ccc(C2CC(=O)Nc3sc(=N)c4c(N)c(C#N)c(N)nc4c32)cc1OC` (configuration not stated), the activation was 2.35%. Take `COc1ccc(CNC(=O)C(C)n2nc(C)c3c(C)n(-c4ccccc4)nc3c2=O)c(OC)c1` (configuration not stated): the activation was -16.4%. With `CCCCC(c1nnnn1CS(=O)(=O)c1ccc(C)cc1)N1CCC(C(N)=O)CC1` (configuration not stated), the activation is -1.34%. Regarding `COc1cccc(NC(=O)Cn2c3ccccc3c3nc4n(c(=O)c32)CCS4)c1`, the activation is 10.7%. Next, `Cc1ccc(NC(=O)Cn2nnc(C(=O)NCc3ccco3)c2N)c(C)c1`: 14.6%. Next, `Cc1ccc2nc(-c3ccccn3)cc(C(=O)Nc3ccc4c(c3)OCO4)c2c1`: 36.9% (active); `CCOc1ccccc1-n1c(SCC(=O)NCc2ccco2)nnc1-c1ccncc1`: -2.73%. With `Cc1c[n+]([O-])ccc1[N+](=O)[O-]`, the activation was 1.75%. Consider `c1ccc(CN2CCC(N=C3NN=C(c4ccc5c(c4)OCCO5)CS3)CC2)cc1`, for which the activation was 18.3% (active). With `CCc1ccc(NC(=O)c2ccc(Cn3cc([N+](=O)[O-])cn3)cc2)cc1`, the activation is 4.46%. As to `Cc1ccc(C(=O)NNC(=O)c2cc3cc4ccccc4nc3s2)cc1`, the activation is 26.4% (active). Next, `C/C=C(\C)C(=O)N1CC2(CC(c3cccc(NC(=O)CCCCC)c3)=NO2)C[C@@H]1C(N)=O` (some centres not stated): -1.2%. Next, `Fc1ccccc1N=C1Nc2cccc3cccc1c23`: 3.8%; `OCCCNC(c1ccccc1)c1ccc(O)cc1` (configuration not stated): -0.537%. To `Cc1nn(C)cc1S(=O)(=O)N1CCN(c2ccc(F)cc2)CC1` belongs -3.96%; to `CC(=NC1CCN(Cc2ccccc2)CC1)c1c(O)[nH]c(=O)[nH]c1=O`, 6.14%; to `CN(CCNC(=O)c1cc2c(-c3ccccc3F)nn(C)c2s1)C1CCCCC1`, -29%. Regarding `COc1cc(C(=O)NC2CCN(Cc3ccccc3)CC2)cc(Cl)c1OC(C)C`, the activation was -2.75%.

`O=C(N/N=C/c1cccc(Br)c1)c1ccc(N2CCCC2=O)cc1`: the activation is 86.6% (active). Next, `CCOc1ccc(S(=O)(=O)N2CCN(C(=O)c3oc4ccccc4c3C)CC2)cc1`: -13.9%. Turning to `COC(=O)CN1C(=O)N/C(=C/c2ccc(OC)c(C)c2OC)C1=O`, the activation was -0.812%. For the compound `CCCOc1ccc(/C=N/NC(=O)C2CC2)c(OCCC)c1`, the activation is -10.6%.

Take `CC1=C(C(=O)OCc2ccccc2)C(c2ccc(C(F)(F)F)cc2)NC(=O)N1CCCCCC(=O)O` (configuration not stated): the activation was -6.43%. In the case of `CCCCNC(=S)N/N=C1\CCCCc2ccccc21`, the activation is -5.41%. Next, `C/C(=N\NC(=O)c1ccccc1F)c1ccccn1`: -8.45%; `CN(C)CCCN(C(=O)c1ccc(S(=O)(=O)N2CCCCCC2)cc1)c1nc2ccc(Br)cc2s1`: 41% (active); `Cc1c(C#N)c2ncn(CC#N)c(=O)c2n1-c1ccccc1`: -7.05%.

Regarding `COc1cccc(/C=C2/SC(=S)N(CC(=O)NC3C=CS(=O)(=O)C3)C2=O)c1` (configuration not stated), the activation was 35.9% (active). With `COCCOC(=O)C1=C(C)Nc2nc(C)nn2C1c1ccccc1` (configuration not stated), the activation was -7.61%.
